In all, about 200,000 compounds went through this assay and about 520 (0.26%) were called active. Rule as the data show it: active = activation above about 23%; inactive = the rest. The list comes from a sample in which actives are over-represented; it also holds similar structures and randomly drawn compounds.

The experiment deals with Peroxisome proliferator-activated receptor gamma (Homo sapiens) (UniProt P37231). Nature of the experiment: enhancers of SRC-3 binding to PPARgamma – biochemical, primary screen (AID 731).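 Also: 0% = DMSO and 100% = reference agonist.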 The note with it: biochemical PPARgamma/SRC-3 coactivator recruitment assay; at 8 µM; active compounds read high.
Sequence of Peroxisome proliferator-activated receptor gamma (Homo sapiens) (P37231 whole entry, looked up): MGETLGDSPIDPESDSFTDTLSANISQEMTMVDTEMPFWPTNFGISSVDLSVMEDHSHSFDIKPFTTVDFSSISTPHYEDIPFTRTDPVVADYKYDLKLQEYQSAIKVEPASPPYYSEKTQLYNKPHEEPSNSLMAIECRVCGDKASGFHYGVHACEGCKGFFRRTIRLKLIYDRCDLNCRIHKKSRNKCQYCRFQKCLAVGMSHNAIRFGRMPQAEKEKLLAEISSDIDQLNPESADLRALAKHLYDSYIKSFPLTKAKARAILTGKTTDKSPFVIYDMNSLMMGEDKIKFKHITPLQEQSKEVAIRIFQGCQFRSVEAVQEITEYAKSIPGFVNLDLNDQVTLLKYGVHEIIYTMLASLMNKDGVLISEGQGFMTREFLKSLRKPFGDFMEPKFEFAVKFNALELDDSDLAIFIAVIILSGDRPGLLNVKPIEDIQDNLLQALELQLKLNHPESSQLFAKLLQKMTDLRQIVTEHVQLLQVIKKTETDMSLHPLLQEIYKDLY
Turning to `O=C(O)CCS(=O)(=O)c1ccc(-c2ccccc2)cc1`, the activation is -2.87% (inactive).

For `Cc1cccc(OCc2nnc(SCC(=O)N3CCN(C(=O)c4ccco4)CC3)n2C)c1C`, the activation is 9.2% (inactive).

In the case of `COc1ccc2c(Cl)c(-c3nnco3)sc2c1`, the activation is 33.2% (active).

As for `CCCCn1nc(C(=O)Nc2ccc(S(=O)(=O)Nc3ncccn3)cc2)c2ccccc2c1=O`, the activation was 2.84% (inactive).

On to `Cc1ccccc1-c1n[nH]c(=S)n1C`, for which the activation was 2.22% (inactive).

Turning to `COc1ccccc1C1/C(=C(/O)c2ccc(C)cc2)C(=O)C(=O)N1Cc1ccco1` (centres undefined), the activation is -1.85% (inactive).

In the case of `CCn1c(C(C)C)n[nH]c1=S`, the activation is 1.32% (inactive).

Take `N#Cc1c(-c2ccc(F)cc2)cc(C2CC2)nc1SCC(=O)c1cccs1`: the activation was -1.78% (inactive).

Take `CCc1cc(C(=O)OC)c(NC(=O)CC2Sc3ccc(C(F)(F)F)cc3NC2=O)s1` (centres undefined): the activation is -4.95% (inactive).

Take `CCC(C)N(C)C1CCN(C(=S)Nc2ccc(OC)cc2)CC1` (centres undefined): the activation is -0.62% (inactive).

`O=C(CNC(=O)C(c1ccccc1)c1ccccc1)N/N=C\c1ccc2c(c1)OCO2`: the activation is -7.73% (inactive).

Regarding `C=CCC(CC=C)(C(N)=O)c1ccccc1`, the activation is -2.8% (inactive).

Consider `COc1ccc(OC)c(CNC(=O)c2cc(=O)[nH]c3ccc(S(=O)(=O)N4CCCC4)cc23)c1`, for which the activation is 1.02% (inactive).

Take `CN(C)c1ccc(C(=S)N2CCN(C(=S)Nc3ccc(Cl)cc3)CC2)cc1`: the activation is 2.08% (inactive).

In the case of `O=C(C1CCN(C2CCN(Cc3ccc4cc(F)ccc4n3)CC2)CC1)N1CCCC1`, the activation was 3.24% (inactive).

On to `COc1ccc(C(CC(=O)Nc2ccc(C)cc2)NC(=O)C(F)(F)F)cc1` (centres undefined), for which the activation was 1.26% (inactive).

Turning to `CCc1ccc(C(=O)OCC(=O)Nc2cccc(S(=O)(=O)NC3=NCCCCC3)c2)cc1`, the activation was -1.75% (inactive).

As to `CCOc1ccc(/C=N/NC(=O)C(C)Sc2ccccn2)cc1OCC` (centres undefined), the activation is 4.85% (inactive).

Consider `Cc1nc2ccccn2c1C(=O)NN=C1CCN(C)CC1`, for which the activation was -4.87% (inactive).

For `Cc1cccc(N2C(=O)CC(SC(N)=Nc3ccccc3)C2=O)c1` (centres undefined), the activation is -7.93% (inactive).

Regarding `Cc1ccccc1N/C(SCc1ccc(Cl)cc1)=C(/C#N)C(N)=O`, the activation is -0.24% (inactive).

As to `O=C(OCc1cc(Cl)ccc1OC(F)F)c1cccnc1`, the activation was 0.24% (inactive).

Take `COC(C(=O)Nc1ccc(C(C)=O)cc1)c1ccccc1` (centres undefined): the activation is -2.12% (inactive).

On to `CN(C)N(C)C(=O)C(O)(c1ccccc1)c1ccccc1`, for which the activation is 3.14% (inactive).

Consider `COc1cccc(NC(=O)Cn2c3ccccc3c3nc4n(c(=O)c32)CCS4)c1`, for which the activation is 3.77% (inactive).

As for `Cc1ccc(-c2nc(C)sc2CC(=O)O)cc1`, the activation was 1.18% (inactive).

On to `CC(=O)N/N=C(\C)c1ccc(Br)cc1Br`, for which the activation is -1.47% (inactive).

For the molecule `Cn1c(=O)cc(SCC(=O)N2CCN(C(=O)c3ccco3)CC2)c2ccccc21`, the activation is 82.2% (active).

Regarding `CN(C)c1ccc(C(CC(=O)O)C(=O)O)cc1` (centres undefined), the activation was 5.46% (inactive).

Turning to `Cc1nc(N2CCOCC2)c2c(C)c(C(=O)Nc3ccc(C(F)(F)F)cc3)sc2n1`, the activation is 6.42% (inactive).

Consider `NNC(=O)C1CC(O)CN1S(=O)(=O)c1ccc(Cl)cc1` (centres undefined), for which the activation is 8.66% (inactive).

With `CC(C)[C@H](NC(=O)c1ccc(F)cc1)C(=O)OCC(=O)NC(=O)c1cccn1C`, the activation was 1.86% (inactive).

As to `CC(C(=O)O)n1cnc2sc3c(c2c1=O)CCCC3` (centres undefined), the activation is 4.24% (inactive).

In the case of `C=CCNC(=O)CSc1nc2sc(C)c(C)c2c(=O)[nH]1`, the activation was -3.68% (inactive).

As to `CC(C)Cn1c(N2CCN(C(=O)/C=C/c3ccccc3)CC2)nc2ccccc21`, the activation is 9.26% (inactive).

As to `CC(C)C(c1nnnn1C(C)(C)C)N1CCN(Cc2cccnc2)CC1` (centres undefined), the activation is 4.42% (inactive).

Turning to `O=S(=O)(c1ccc(F)cc1)N1CCN(C(=S)NC2CCCC2)CC1`, the activation was 1.45% (inactive).

For the molecule `O=C(Nc1ccc2c(c1)CCC2)c1ccc(Br)s1`, the activation was 0.47% (inactive).

In the case of `Cc1cc(C)nc(NC(=O)c2cccc([N+](=O)[O-])c2)c1`, the activation was 2.34% (inactive).

In the case of `COc1ccc(-c2nnco2)cc1OC`, the activation is -2.7% (inactive).

Take `N#Cc1ccccc1Sc1ccccc1C(=O)OCC(=O)NC1CCCCC1`: the activation is -1.17% (inactive).

Turning to `Cc1ccc(-c2cc(C(=O)N/N=C/C=C/c3ccccc3)n[nH]2)o1`, the activation is -0.56% (inactive).

Take `O=[N+]([O-])c1ccc(Sc2n[nH]c(-c3ccco3)n2)nc1`: the activation is 2.58% (inactive).

In the case of `CCN(CC(=O)NCc1cccs1)C(=O)c1ccccc1F`, the activation was 1.34% (inactive).

Turning to `Cc1cccc(OCc2ccc(C(=O)Nc3ccc(F)cc3)cc2)c1`, the activation was -4.26% (inactive).

As for `COc1ccc(C2CC(c3ccccc3)=NN2C(=O)COC(=O)COc2ccccc2)cc1` (centres undefined), the activation was -0.96% (inactive).

As for `COC(=O)c1ccccc1SC1CC(=O)N(c2cccc(C)c2)C1=O` (centres undefined), the activation was 33% (active).

As to `Cc1cc(C(=O)CSc2nc(N)cc(=O)[nH]2)c(C)n1CCc1ccc(Cl)cc1`, the activation was 5.4% (inactive).

For `O=C(/C=C/c1ccc(Cl)cc1Cl)NCc1ccco1`, the activation is -0.09% (inactive).

For `CCOc1ccc(Br)cc1S(=O)(=O)Nc1cccc(S(=O)(=O)N(CC)CC)c1`, the activation was -0.46% (inactive).

As for `CCCOc1ccc(N/C=C/C(=O)C(C)(C)C)cc1`, the activation was 0.22% (inactive).

`Cc1cc(C)cc(N(CC(=O)NCCSCc2ccco2)S(C)(=O)=O)c1`: the activation was 5.41% (inactive).

For the molecule `COc1ccc(N2C(=O)CC(SC(C)C)C2=O)cc1` (centres undefined), the activation was -1.07% (inactive).

Turning to `CCCCCOc1ccc(/C=C/C(=O)NCCc2nc3ccccc3[nH]2)cc1OC`, the activation was 0.87% (inactive).

Regarding `CC(=O)n1cc([C@@H]2C=C(C(=O)N3CCN(Cc4ccc5c(c4)OCO5)CC3)O[C@H](OCc3ccc(CO)cc3)C2)c2ccccc21`, the activation was -1.58% (inactive).

As for `CCNCCC(=O)N1c2ccccc2Sc2ccc(NC(=O)OCC)cc21`, the activation is -12.4% (inactive).

Turning to `O=C(N/C(=C\c1ccc(F)cc1)C(=O)N1CCCCCC1)c1ccccc1`, the activation is 2.6% (inactive).

Turning to `[O-][n+]1onc2c1CCc1[nH]c(-c3ccccc3)nc1-2`, the activation was 0.76% (inactive).

Turning to `CC1CC(C)CN(CCC(=O)Nc2ccc3c(c2)CCC3)C1` (centres undefined), the activation was 6.43% (inactive).

As to `O=C(NCc1nnc(SCC(=O)N2CCC(Cc3ccccc3)CC2)o1)c1ccco1`, the activation is -1.46% (inactive).

Consider `C/C(=N/NC(=O)C1COc2ccccc2O1)c1ccco1` (centres undefined), for which the activation is -2.9% (inactive).

As for `COc1cc(OC)c(-n2cc(-c3ccc(Cl)cc3)[nH]c2=O)cc1Cl`, the activation was 2.05% (inactive).

As for `CCN(CC)c1ccc2c(Nc3ccccc3)c(C=O)c(=O)oc2c1`, the activation was -1.59% (inactive).

Take `COc1cccc(NC(=O)CN(C)CC(=O)Nc2ccc3c(c2)CCC3)c1`: the activation was 0.47% (inactive).

Regarding `CC(=O)c1ccc(-n2nnnc2SCC(=O)N2CCN(C(=O)c3ccco3)CC2)cc1`, the activation is 0.9% (inactive).

In the case of `Cc1cccc(OCCNC(=O)CSc2ccc(C(F)(F)F)cc2[N+](=O)[O-])c1`, the activation is -3.57% (inactive).

Consider `CC(=O)N1CC(C)c2scc(C)[n+]2-c2ccccc21` (centres undefined), for which the activation was 0.84% (inactive).

In the case of `Cc1ccc(C2C3=C(Nc4[nH]n(-c5ccccc5)c(=O)c42)c2ccccc2C3=O)cc1` (centres undefined), the activation was 1.23% (inactive).

As to `O=C(Nc1cccc(C(F)(F)F)c1)c1cnccn1`, the activation is 12.3% (inactive).

As to `O=C(O)COc1ccc(/C=N/O)cc1Br`, the activation was 3.92% (inactive).

Turning to `CCOC(=O)C1CCN(C(=O)Cn2cc(C#N)c3ccccc32)CC1`, the activation is 13.8% (inactive).

As to `COc1ccc(/C(O)=C2\C(=O)C(=O)N(Cc3ccco3)C2c2ccc(OC)cc2OC)cc1` (centres undefined), the activation is 8.22% (inactive).

On to `CCOC(=O)C1CCN(C(=O)c2ccccc2N(C)S(=O)(=O)c2ccccc2)CC1`, for which the activation was 0.82% (inactive).

For the molecule `COc1cc(NC(=O)c2cc([N+](=O)[O-])ccc2Br)ccc1NC(=O)c1ccco1`, the activation was -4.35% (inactive).

In the case of `CCc1nnc(NC(=O)Cc2cccs2)s1`, the activation is 0.13% (inactive).

Consider `CSCc1ccc(C(=O)Nc2cc(C)cc(C)c2)cc1`, for which the activation was -4.38% (inactive).

With `CC(C)(C)c1ccc(/C=C/C(=O)Nc2ncccn2)cc1`, the activation was -0.41% (inactive).

On to `COc1cc(CNCCN(C)C)ccc1OCc1c(F)cccc1Cl`, for which the activation is 2.34% (inactive).

Consider `Cn1c(C(=O)OC(C(=O)NC2CCCCC2)c2ccccn2)cc2sccc21` (centres undefined), for which the activation is 0.71% (inactive).

With `O=C(NCc1ccco1)c1cc(-c2cccnc2)nc2ccc(Cl)cc12`, the activation was 7.42% (inactive).

`CCn1c(=O)cc(SCC(=O)NCc2ccc3c(c2)OCO3)c2ccccc21`: the activation was 31.8% (active).

As to `O=C(Oc1ccccc1)Oc1ccc2c(c1)oc(=O)c1ccccc12`, the activation is 57.2% (active).

For the molecule `COc1ccc(S(=O)(=O)N2CCOCC2)c(C)c1C`, the activation was 13.6% (inactive).

Turning to `CCOC(=O)CNC(=O)CSc1ccc2nnc(-c3cccnc3)n2n1`, the activation was -2.1% (inactive).

Turning to `CC(C)/C=N/NC(=O)c1cc(Br)ccc1O`, the activation was 4.98% (inactive).

Take `CCc1nnc(NS(=O)(=O)c2ccc(NC(=S)NC(=O)c3cccs3)cc2)s1`: the activation was 2.44% (inactive).

As for `COCCNC(=O)CCCn1c(=O)c2ccccc2n(Cc2cccc([N+](=O)[O-])c2)c1=O`, the activation was 2.44% (inactive).

Regarding `CC(C)NC(=O)CSc1ccccc1C(=O)NCc1ccc2c(c1)OCO2`, the activation was -3.43% (inactive).

`CCc1ccc(NC(=O)C(=O)N/N=C(\C)CC(=O)NCCOC)cc1`: the activation is 0.12% (inactive).

With `CNc1ccc(NC(C)=O)cc1[N+](=O)[O-]`, the activation was -3.86% (inactive).

For the molecule `O=C(CSCc1ccc(Cl)cc1)N1CCCCC1`, the activation is 7.11% (inactive).

As for `O=C(Cc1ccccc1)NNS(=O)(=O)c1ccc([N+](=O)[O-])cc1`, the activation was 1.7% (inactive).

In the case of `Cc1ccn(CC(=O)N2N=C(C(F)F)CC2(O)C(F)F)n1` (centres undefined), the activation was 3.61% (inactive).

In the case of `CCN(CC)c1ccc2cc(C(=O)O)c(=O)oc2c1`, the activation was 1.62% (inactive).

For the origin of these results see PubChem BioAssay AID731 (The Scripps Research Institute Molecular Screening Center, 2007).
